Assay outcomes deposited in PubChem BioAssay by several laboratories.
Many of the other results were omitted from the sample, so hits are more common in it than they were.
Cav32 inh – human Cav3.2 channel inhibition, primary screen; AID 449739; Cav3.2-expressing cells, Fluo-4 calcium fluorescence FDSS; stronger effect = lower value; B-score at 10 µM; 4% of 100,000 active;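 active = single-dose well whose peak fluorescence ratio is a statistical outlier from its plate by either plate-standardised score or position-corrected B-score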
Mac1 fbg inh – blocks human CD11b/CD18 adhesion to fibrinogen; 0.54% of 93,000 active; P05107+P11215; AID 1497; inhibition, % at 10 µM; K562 CD11b/CD18 adhesion to fibrinogen, ATPlite luminescence; Mn2+ added to activate the integrin;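 active = primary inhibition of 50% or more at 10 µM, then 40% or more on retest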
Target sequence (P05107 whole entry, looked up, other chains not shown): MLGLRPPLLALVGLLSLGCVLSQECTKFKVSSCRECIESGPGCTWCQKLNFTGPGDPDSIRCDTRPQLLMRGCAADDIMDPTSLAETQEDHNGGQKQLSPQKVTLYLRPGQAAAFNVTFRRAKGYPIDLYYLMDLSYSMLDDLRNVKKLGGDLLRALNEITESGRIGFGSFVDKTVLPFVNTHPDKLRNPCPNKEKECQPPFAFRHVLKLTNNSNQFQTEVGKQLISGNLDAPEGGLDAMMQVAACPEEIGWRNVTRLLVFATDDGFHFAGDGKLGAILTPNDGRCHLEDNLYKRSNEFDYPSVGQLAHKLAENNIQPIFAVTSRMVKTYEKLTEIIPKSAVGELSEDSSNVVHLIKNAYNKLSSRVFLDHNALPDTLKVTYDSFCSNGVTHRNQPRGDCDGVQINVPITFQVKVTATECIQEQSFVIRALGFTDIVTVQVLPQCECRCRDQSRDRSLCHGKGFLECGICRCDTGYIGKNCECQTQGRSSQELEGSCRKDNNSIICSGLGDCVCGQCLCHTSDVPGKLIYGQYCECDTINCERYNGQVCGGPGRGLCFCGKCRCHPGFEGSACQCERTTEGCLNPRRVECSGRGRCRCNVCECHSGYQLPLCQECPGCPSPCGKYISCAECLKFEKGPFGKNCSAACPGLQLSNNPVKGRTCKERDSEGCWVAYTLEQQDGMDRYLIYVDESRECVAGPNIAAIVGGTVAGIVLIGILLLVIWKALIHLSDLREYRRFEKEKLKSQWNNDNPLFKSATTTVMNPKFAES
Mac1 fbg enh – CD11b/CD18-fibrinogen binding enhancement. K562 CD11b/CD18 adhesion to fibrinogen, ATPlite luminescence. activation, % at 10 µM. 0.07% of 93,000 active;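 active = 10 µM primary screen giving 50% or more activity, confirmed by 40% or more on retest at that dose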
E coli WT exp – E. coli BW25113 growth inhibition, expanded screen. OD600 absorbance. growth inhibition, % at 100 µM. 0.15% of 98,000 active. AID 710;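 active = growth inhibition above about 50% at one test dose, limit read from the data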;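 also: growth measured after 20 h incubation at 37 °C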
Of the large screens only hits and unclear results are named; the others gave an inactive call.

O=S(=O)(Nc1nc2ccc(S(=O)(=O)N3CCCC3)cc2s1)c1ccc(F)cc1	none
Cc1ccccc1Cn1nc(C)c(NC(=O)c2noc3c2CCc2ccccc2-3)c1C	Cav32 inh -6.9
CC(C)NC(=S)NCc1cccnc1	none (no result: Cav32 inh, E coli WT exp)
CC(C)CN1C(=O)c2ccc(C(=O)Nc3ccncc3)cc2C1=O	Mac1 fbg inh 82
CCN(CC)c1ccc(C2C(C(C)=O)C(=O)CC(C)(O)C2C(C)=O)cc1 (centres undefined)	none (no result: Mac1 fbg inh, Mac1 fbg enh, E coli WT exp)
CC(C)(C)[C@H]1C=C(C(=O)NC2CC2)O[C@@H](OCCCCO)C1	none (no result: Mac1 fbg inh, Mac1 fbg enh, E coli WT exp)
Oc1ccc(C(c2nnnn2C2CCCC2)N2CCc3ccccc3C2)cc1 (centres undefined)	Cav32 inh -6.9
Cn1c(C(=O)Nc2ccccc2)cc2sccc21	none (no result: Mac1 fbg inh, Mac1 fbg enh)
Cc1ccc(CCNC(=O)CS(=O)Cc2nc(-c3cccc(C)c3)oc2C)cc1 (centres undefined)	Cav32 inh -5.2
CCOc1ccc(C2OC(=O)Cc3cc(OC)c(OC)cc32)cc1 (centres undefined)	none
COC(=O)c1ccccc1NC(=O)CN(C1CCCCC1)S(C)(=O)=O	none
Cc1c(C(=O)NCc2ccc3c(c2)OCO3)oc2ccc(S(=O)(=O)N3CCC(C)CC3)cc12	Cav32 inh -4.8 (no result: Mac1 fbg inh, Mac1 fbg enh)
COc1ccc(C2CC(=O)N3C(=C2C#N)SCC3(O)c2ccccc2)cc1 (centres undefined)	Cav32 inh -6
CCOC(=O)c1ccc(NC(=O)CN2CCc3ccccc3C2)cc1	Cav32 inh -5.2
Cc1cccc(N(CC(=O)NC2CCCCC2)C(=O)CCC(=O)Nc2ccccn2)c1	Cav32 inh -4.19 (no result: E coli WT exp)
COc1cc(COc2ccc3c(C)c(Cc4ccccc4)c(=O)oc3c2)cc(OC)c1OC	none (no result: Cav32 inh)
COc1ccccc1NC(=O)N1CCc2[nH]c3ccc(Cl)cc3c2C1	Cav32 inh -5.1
O=c1[nH]c(-c2ccccc2F)nc2c1sc(=S)n2Cc1ccccc1	none (no result: Cav32 inh, E coli WT exp)
COc1cccc(Nc2nnc(SCC(=O)N(CC(C)C)CC(C)C)s2)c1	Cav32 inh -7.2
CC(C)(C)OC(=O)CNC(=O)c1[nH]cnc1C(=O)Nc1ccc(Cl)cc1	none (no result: Mac1 fbg inh, Mac1 fbg enh, E coli WT exp)
COCc1cc(C)nc(OCC(=O)N/N=C\c2cc(C)n(-c3cccc(C(F)(F)F)c3)c2C)c1C#N	Cav32 inh -4.85
CCOc1ccccc1NC(=O)C(=O)/C=C(\O)c1cc(OC)ccc1OC	Cav32 inh -9.6
CCc1cc(-c2[nH]ncc2-c2ccc3c(c2)OCO3)c(O)cc1O	Mac1 fbg inh 69.9 (no result: Cav32 inh, E coli WT exp)
CN1C[C@@H]2C(c3ccc(C(F)(F)F)cc3)C3(c4ccc(C#N)cc4)CC2(C3)[C@H]1c1ccccc1 (some centres undefined)	none (no result: Mac1 fbg inh, Mac1 fbg enh, E coli WT exp)
Cc1cccn2c(NC(=O)c3cccs3)c(-c3ccccc3)nc12	none (no result: Cav32 inh, E coli WT exp)
COc1ccc(/C=N/NC(=O)c2cccc([N+](=O)[O-])c2)cc1OC(=O)c1ccc(C)cc1	Cav32 inh -5.4 (no result: Mac1 fbg inh, Mac1 fbg enh)
CCN(CC)c1ccc(C=C(c2nnnn2-c2ccc(C)cc2)c2nnnn2-c2ccc(C)cc2)cc1	none (no result: Cav32 inh, E coli WT exp)
CCC(C)(C(=O)NC1CCCCC1)N(C)C(=O)c1ccccn1 (centres undefined)	none
C/C=C(\C)C(=O)Nc1cccc(C2=NOC3(C2)C[C@H](C(N)=O)N(C(=O)C(c2ccccc2)c2ccccc2)C3)c1 (some centres undefined)	none (no result: Mac1 fbg inh, Mac1 fbg enh, E coli WT exp)
Cc1cccc(-c2nnc(SCC(=O)Nc3nc4c(s3)CCCC4)n2C)c1	none (no result: Mac1 fbg inh, Mac1 fbg enh, E coli WT exp)
Cc1ccc(SCCNC(=O)/C=C/c2ccccc2Cl)cc1	Cav32 inh -2.8
Cc1ccc(-c2cn(S(=O)(=O)c3cccc4nsnc34)nc2N)cc1	Cav32 inh -7.8
CCCC[C@H]1C2=C3[C@@H](CC(C(=O)OC)=C[C@@H](C(=O)OC)[C@H]3C(C)(C)C2=O)n2c(=O)n(-c3ccccc3)c(=O)n21	none (no result: Mac1 fbg inh, Mac1 fbg enh, E coli WT exp)
Nc1nn(S(=O)(=O)c2cccc3nsnc23)cc1-c1ccc(Br)cc1	Cav32 inh -5.9
CC1(C)Cc2c(sc3c2c(=N)n(Cc2ccco2)c(=O)n3CC(=O)Nc2cccc(Cl)c2)CO1	Cav32 inh -5.2
COc1ccc(OC)c(/C(O)=C/C(=O)C(=O)Nc2cc(C)ccc2OC)c1	Cav32 inh -5.6
CCOc1ccc2[nH]c(=O)c(C(c3nnnn3Cc3ccco3)N3CCCC(C)C3)cc2c1 (centres undefined)	Cav32 inh -5.9
Cc1cc(Br)ccc1OCC(=O)N(Cc1nc(-c2ccccc2)no1)C(C)C	Cav32 inh -4.78
N#C/C(=C(/O)c1ccco1)c1nc2ccccc2s1	Mac1 fbg inh 52.2
Cc1ccccc1Cn1nc(C)c(NC(=O)c2noc3c2CC(C(C)(C)C)CC3)c1C (centres undefined)	Cav32 inh -4.7
Cc1ccc(-n2c(SCC(=O)NCc3ccco3)nc3sc(C)c(C)c3c2=O)cc1	none (no result: Mac1 fbg inh, Mac1 fbg enh)
CC(=O)c1cccc(NC(=O)C(Sc2ncnc3ccccc23)c2ccccc2)c1 (centres undefined)	none (no result: Cav32 inh, E coli WT exp)
CC(=O)N(Cc1ccco1)C1(C(=O)NC2CCCCC2)CCCCC1	none
O=C(c1ccco1)N1c2ccccc2Sc2ccccc21	Cav32 inh -4.7 (no result: Mac1 fbg inh, Mac1 fbg enh)
O=C(CSc1nc2ccccc2n1Cc1ccccc1)N/N=C/c1ccco1	Cav32 inh -3.99
O=C(c1ccc2ccccc2c1)N1CCN(c2ccc([N+](=O)[O-])c(N3CCOCC3)c2)CC1	none
O=C(C1=C[C@H](c2ccccc2)C[C@H](OCc2ccc(CO)cc2)O1)N1CCOCC1	none (no result: Mac1 fbg inh, Mac1 fbg enh, E coli WT exp)
CC1=CC(C)(C)N2C(=O)C3(SCC(=O)N3c3ccc(O)cc3)c3cc(C)cc1c32 (centres undefined)	Cav32 inh -7.4 (no result: Mac1 fbg inh, Mac1 fbg enh)
O=C(CSc1nc2ccccc2[nH]1)Nc1ccccc1F	none
CCN(CC)C(=O)CSc1nc2c(sc(=S)n2-c2ccccc2)c(=O)n1Cc1ccco1	Cav32 inh -6.6
Cc1ccc(/C=N/NC(=O)CSCc2ccc(Cl)cc2)cc1	none
O=C(CNCC1CCCO1)Nc1ccccc1N1CCOCC1 (centres undefined)	none
CC(=O)Nc1ccc(S(=O)(=O)NCCSCc2c(Cl)cccc2Cl)cc1	Cav32 inh -5.1
CC1(c2ccccc2)NC(=O)N(Cc2ccc([N+](=O)[O-])cc2)C1=O (centres undefined)	none (no result: Cav32 inh, E coli WT exp)
CCN1C(=O)N[C@H](c2ccccc2)C(C(C)=O)=C1C	none (no result: Mac1 fbg inh, Mac1 fbg enh, E coli WT exp)
NC(=O)C1CCN(C(=O)c2ccco2)CC1	none (no result: Mac1 fbg inh, Mac1 fbg enh, E coli WT exp)
O=C(/C=C/c1cc([N+](=O)[O-])ccc1OC(F)F)Nc1cccc2ccccc12	none (no result: Cav32 inh, E coli WT exp)
O=c1cc(Nc2ccc3c(c2)OCCO3)[nH]c(=O)n1-c1ccc(Br)cc1	none (no result: Mac1 fbg inh, Mac1 fbg enh, E coli WT exp)
COCCNC(C(=O)Nc1cc(Cl)cc(Cl)c1)c1ccccc1 (centres undefined)	Cav32 inh -5.2
Cc1c(C(=O)NCc2ccc3c(c2)OCO3)oc2ccc(S(=O)(=O)N3CCCCCC3)cc12	none
O=C(CC1CCCCC1)c1c(O)c2ccccc2oc1=O	Cav32 inh -7.6
CCCc1cc(-c2[nH]ncc2-c2ccc3c(c2)OCCCO3)c(O)cc1OC	none
